# Bioassay records deposited in PubChem BioAssay by National Center for Advancing Translational Sciences (NCATS).
# D3 antag = qHTS of D3 Dopamine Receptor Antagonist: qHTS; 360,000 compounds, 2.5% hits; max response, negative = inhibition, %; AID 652054, 2013; D3R cells, DiscoveRx beta-arrestin luminescence, antagonist mode; active compounds read low; D(3) dopamine receptor (Homo sapiens), P35462; in the data active means max response below about -50%; inconclusive means no clear call, values can overlap the other calls; further: on the % scale 0 is the no-effect control and ±100 the full control effect
# Target sequence (P35462 whole entry, looked up): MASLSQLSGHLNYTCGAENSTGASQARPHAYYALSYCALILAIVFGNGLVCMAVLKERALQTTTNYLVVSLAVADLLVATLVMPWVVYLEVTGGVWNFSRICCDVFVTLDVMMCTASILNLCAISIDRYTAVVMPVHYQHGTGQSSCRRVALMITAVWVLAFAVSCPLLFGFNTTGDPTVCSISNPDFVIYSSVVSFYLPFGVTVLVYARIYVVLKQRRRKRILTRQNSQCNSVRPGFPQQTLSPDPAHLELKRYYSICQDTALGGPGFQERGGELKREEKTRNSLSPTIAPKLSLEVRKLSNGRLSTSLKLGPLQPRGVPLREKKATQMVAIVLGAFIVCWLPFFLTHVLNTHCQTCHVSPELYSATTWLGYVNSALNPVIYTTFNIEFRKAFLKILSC
#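 Cells plated overnight at 1500 cells/well, then exposed to library compounds with dopamine controls for 90 minutes at 37 degrees C. DiscoveRx reagent added for 30–60 minutes at room temperature; luminescence read, quantitative HTS format.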
# DRD3 agonist = qHTS of D3 Dopamine Receptor Agonist: qHTS | AID 652048, 2013 | D3R DiscoveRx beta-arrestin cells, luminescence, 90 min | D(3) dopamine receptor (Homo sapiens), P35462 | max activation, % | 410,000 compounds, 0.58% hits; in the data active means max activation above about 30%; further: 0% is about no effect
#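 Cells at 1500/well, incubated overnight, then treated with pinned compounds (dopamine as control) for 90 min at 37 degrees C. DiscoveRx reagent added for 30 - 60 minutes at room temperature; luminescence read.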
# ClpP mod = qHTS Assay for Activators of ClpP; ATP-dependent Clp protease proteolytic subunit (Bacillus subtilis (strain 168)), P80244; purified B. subtilis ClpP, FRET peptide cleavage, 20 min; Potency, µM (highest dose often 57.5 µM), without a hit: at the top dose activity change, negative = active; 340,000 compounds, 1.9% hits; active means well fitted falling curve with a large enough effect; inconclusive means small, poorly fitted or top-dose-only effect; inactive means no such curve, though single readings can be large or run the other way; further: potency means the concentration at half of the fitted maximal effect; the source files actives as falling curves though it sought activators and does not explain the sign; nearly all actives have a fitted effect of over 65% in size
# Target sequence (P80244 whole entry, looked up): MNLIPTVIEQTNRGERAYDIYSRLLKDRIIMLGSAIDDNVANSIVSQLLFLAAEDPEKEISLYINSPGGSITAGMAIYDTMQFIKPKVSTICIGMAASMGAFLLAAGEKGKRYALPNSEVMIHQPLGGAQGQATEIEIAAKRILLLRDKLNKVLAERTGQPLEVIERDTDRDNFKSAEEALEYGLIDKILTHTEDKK
#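 Buffer: 100 mM Tris/HCl pH8, 100 mM KCl, 0.05% low protease BSA, 2.5% glycerol, 0.01% Tween-20. ClpP 10 microg/mL final; 20 min RT; delta FRET normalized to ADEP and DMSO controls.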
# IL1B secr inh = qHTS for Inhibitors of Inflammasome Signaling: IL-1-beta AlphaLISA Primary Screen | THP-1 LPS/ATP IL-1B secretion, AlphaLISA, 16 h; active compounds read low | activity change, % at 57.5 µM | 360,000 compounds, 4.7% hits; in the data active means activity change below about -50%; inconclusive means mostly about -30% to -49%; further: on the % scale 0 is the no-effect control and ±100 the full control effect
#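 THP-1 cells pretreated 1 hr with compounds (up to 57.5 uM final), then stimulated with LPS (250 ng/mL final) plus ATP (1.25 mM final); secreted IL-1B measured by AlphaLISA after 16 hr, decreased signal indicating inhibition.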
# DT40 TDP1 CPT = qHTS for Inhibitors of human tyrosyl-DNA phosphodiesterase 1 (TDP1): qHTS in cells in presence of CPT; chicken DT40 Tdp1-/-;hTDP1 cells + 20 nM CPT, ATP luminescence, 48 h; Potency, µM (titrated, usually from 46.2 µM), inactives show top-dose activity change, negative = growth inhibition, usual class: inhibitors; 420,000 compounds, 12% hits; AID 686979, 2013; further: potency means the concentration at half of the fitted maximal effect; on the % scale 0 is the no-effect control and ±100 the full control effect; nearly all actives have a fitted effect of over 55% in size
#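 Chicken DT40 Tdp1-/- cells complemented with human TDP1, 400 cells/well, exposed to compounds plus 20 nM camptothecin for at least 48 h at 37 C; viability read as ATP content by CellTiter-Glo luminescence.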
# DT40 TDP1 no CPT = qHTS for Inhibitors of human tyrosyl-DNA phosphodiesterase 1 (TDP1): qHTS in cells in absence of CPT. DT40 Tdp1-/- hTDP1 cells, no CPT, ATP luminescence, 48 h. Potency, µM (doses to about 46.2 µM), inactives show top-dose activity change, negative = growth inhibition, hits mostly inhibitors. 420,000 compounds, 15% hits. AID 686978, 2013; further: potency means the concentration at half of the fitted maximal effect; on the % scale 0 is the no-effect control and ±100 the full control effect; nearly all actives have a fitted effect of over 55% in size
#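 Cells were dispensed at 400 per well, compounds added by pin tool, plates incubated ≥48 hr at 37 °C, then CellTiter-Glo added for 30 min at room temperature before luminescence reading. Line: DT40 Tdp1-/- complemented with hTDP1; camptothecin omitted.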
# Active calls of the source: *; ? = inconclusive; . = no result shown; [ ] = another dose, or the depositor's remark. A selection: hits, their analogues and other compounds. The true share with any hit is near 21%. Unless noted, the call rests on the fitted dose curve; in most records, active means well fitted inhibition curve with a large enough effect; inconclusive means small, poorly fitted or top-dose-only effect; inactive means flat fitted curve, though single readings scatter.
SMILES,D3 antag,DRD3 agonist,ClpP mod,IL1B secr inh,DT40 TDP1 CPT,DT40 TDP1 no CPT
COc1cc(NC(=O)c2cc(Cl)ccc2Cl)ccc1NC(=O)c1cc2ccccc2o1,.,8.9,28.2µM*,.,5.8µM*,4.61µM*
CCN1CCN(C(=O)C(=O)c2c(C)[nH]c3ccccc23)CC1,0.5,-4.1,-1.1%,29.8,-2.2%,17.4%
Fc1ccc(-[n+]2nc(Nc3ccccc3)sc2-c2ccc(OCc3ccccc3)cc2)cc1,-12.0,-34.4,-1.1%,1.5,16.4µM*,23.1µM*
O=C(NCc1cccnc1)c1ccc([N+](=O)[O-])o1,13.0,1.0,-0.7%,-66.9*,?,?
CCC1Nc2ncnc(N3CCOCC3)c2N(Cc2ccc(Br)cc2)C1=O (centres undefined),-3.8,-23.1,0.7%,-2.8,?,?
O[C@@H]1CO[C@H]2[C@@H]1OC[C@@H]2O,.,0.7,.,.,8.0%,-7.5%
CNc1ccc(/C=C/C(=O)c2cccc3ccccc23)cc1[N+](=O)[O-],-26.6,2.3,0.9%,-91.8*,16.4µM*,16.4µM*
Cc1cc(C)cc(SCc2noc(C(=O)NCCCN3CCOCC3)c2C(=O)NCCCN2CCOCC2)c1,9.4,-9.5,-1.0%,-20.2,?,?
CC(C)c1ccc(N(C(=O)c2cc3ccccc3oc2=O)C2C=CS(=O)(=O)C2)cc1 (centres undefined),4.6,0.8,-3.4%,-5.4,?,13µM*
N=c1sccn1CC(=O)Nc1cccc(Oc2ccccc2)c1,-12.3,-0.9,-5.2%,-22.2,?,22.4µM*
Cc1cccc(NC(=O)c2oc(=O)c3ccccc3c2-c2ccccc2)c1C,-2.0,-2.6,-3.8%,-11.0,10.3µM*,11.6µM*
O=C(Nc1ccccc1)c1ccc(CN2CCC(Cc3ccccc3)CC2)cc1,-51.2*,-12.7,3.7%,-19.0,?,?
CCn1cc(C(=O)N[C@@H](C)C(=O)NCCCO)c(=O)c2cc3c(cc21)OCO3,5.6,12.0,.,8.7,-4.0%,-15.4%
COc1ccc(OC)c(N2C(N)=NC(N)=NC23CCCC3)c1,11.3,1.9,0.3%,-6.5,-0.1%,-8.1%
O=C1CCCCc2cc(O)c(O)cc21,-1.8,52.3*,0.2%,16.1,?,?
CCN(CC)c1ccc(/C=N/NC(=O)c2c[nH]c3ccccc23)cc1,9.3,-3.6,31.6µM*,-27.4,?,23.1µM*
Cc1nn(-c2ccc(N3CCOCC3)nn2)c(C)c1CCC(=O)Nc1ccc(F)cc1,-2.1,4.8,2.0%,-9.8,-4.1%,16.4µM*
COC(=O)Nc1ccc(S(=O)(=O)N2CCCc3cccc(O)c32)cc1,-23.7,0.0,-3.9%,56.0,13µM*,10.3µM*
O=C(c1ccccc1-c1nc2ccccc2[nH]1)N1CCCCC1,0.0,1.0,28.2µM*,-3.0,6.5%,-14.6%
COc1ccc(NC(=O)Cn2c(=O)oc3cc(S(=O)(=O)N4CCC(C)CC4)ccc32)c(OC)c1,.,-20.1,1.6%,.,20.6µM*,8.2µM*
CC[C@]12c3[nH]c4ccccc4c3CCN1C(=O)C(CC(=O)NCc1ccc(OC)c(OC)c1)C[C@@H]2C(=O)N1CCN(C(=O)C2CC2)CC1 (some centres undefined),-5.5,-1.6,0.3%,2.4,-5.7%,?
Cc1ncc(CO)c2c1Oc1nc(-c3ccccc3)nc(SCC(=O)N3CCOCC3)c1C2,45.2,7.5,-2.1%,-11.1,18.4µM*,10.3µM*
CCN(CC)S(=O)(=O)c1ccc(N2CCc3cc(OC)c(OC)cc3C2)nc1,3.9,1.9,.,-90.8*,18.4µM*,?
O=c1cc(CNc2ccc(Br)cc2)nc2sccn12,-0.7,1.3,-12.8%,-8.6,?,?
Oc1ccc(CNc2ccccc2)c2cccnc12,9.6,-4.2,1.2%,9.3,3.66µM*,2.59µM*
SMILES,D3 antag,DRD3 agonist,ClpP mod,IL1B secr inh,DT40 TDP1 CPT,DT40 TDP1 no CPT
COc1ccc(OC)c(-c2csc(NC(=O)Cn3[nH]c(=O)c4ccccc4c3=O)n2)c1,45.3,0.1,-0.1%,18.4,?,?
COc1cccc(CNC(=O)CCC2CCCN(C(=O)CCn3cncn3)C2)c1 (centres undefined),12.3,-1.9,.,12.6,-0.4%,4.3%
COc1ccccc1N1CCN(C(=O)c2cc3sccc3n2C)CC1,?,-2.8,-5.0%,-12.6,?,-26.3%
Cc1ccc(CN2CCN(Cc3cnc(C)s3)CC2CCO)o1 (centres undefined),-11.0,-7.1,-1.8%,13.7,4.0%,14.9%
CN1C(=O)C(O)(CC(=O)c2cccc(-n3cccc3)c2)c2ccccc21 (centres undefined),19.5,-11.2,-3.5%,-10.9,20.6µM*,?
CC(C)(C)C1CCC(=NNc2nc3ccccc3[nH]2)CC1 (centres undefined),3.4,19.5,.,74.6,-14.5%,?
COc1cc(CNCc2ccccn2)ccc1OCc1ccc(Cl)cc1Cl,-67.2*,-11.3,-1.5%,-53.4*,?,?
CCOC(=O)C1C(=O)C=C(/C=C/c2ccc(N(C)C)cc2)CC1c1ccccc1 (centres undefined),-14.5,16.0,3.7%,7.9,11.6µM*,?
O=C(NCC(c1ccco1)S(=O)(=O)c1cccs1)c1ccc(F)c(F)c1 (centres undefined),.,1.5,-0.1%,.,13µM*,16.4µM*
COc1ccccc1C(=O)Oc1ccc2c(c1)O/C(=C\c1ccncc1)C2=O,-29.6,-8.5,-1.7%,-0.8,-29.9%,13µM*
CCOc1ccc(N(CC(=O)NCc2ccc(C)cc2)S(=O)(=O)c2c(C)noc2C)cc1,.,3.8,1.8%,.,-26.5%,-23.9%
COc1ccccc1OCCn1c(NC(=O)c2ccccc2Cl)nc2ccccc21,.,-12.6,?,.,23.1µM*,16.4µM*
CN(C)c1cccc(C(=O)NNC(=O)CSc2ccccc2)c1,-14.1,-19.3,.,-11.8,11.8%,1.8%
COCCC(=O)N1CCC(Oc2ccc(C(=O)NCCC3=CCCCC3)cc2)CC1,11.7,-4.3,2.0%,1.9,16.4µM*,?
Cc1cc2c(c(-c3nc4ccccc4s3)c1)OC(CNC(=O)c1occc1C)C2 (centres undefined),.,.,.,.,19.3%[9.04 µM],?
Cn1nnnc1SCCNCc1ccccc1OCc1ccccc1F,.,-19.0,-0.4%,.,18.4µM*,?
COc1ccc(CNC(=O)c2ccc3c(Cl)c4c(nc3c2)CCCC4)c(OC)c1,.,-4.0,-3.0%,.,?,23.1µM*
